Source: PubChem BioAssay (NCATS)
Records with an inconclusive call do not appear. Entries that show only a call come without a potency. Active and inactive are the calls of the source. Calls come from the whole dose curve; as a rule, active = well fitted inhibition curve with a large enough effect; inconclusive = small, poorly fitted or top-dose-only effect; inactive = flat fitted curve, though single readings scatter.

Tests used:
Assay in all cases: qHTS profiling for inhibitors of Plasmodium falciparum proliferation (AID 504749); note: nearly all actives have a fitted effect of over 60% in size
Details in all cases: P. falciparum in erythrocytes, SYBR Green DNA, 72 h; series mostly up to 28.7 µM
[1] = system: 3D7
Method in brief: (§1)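 In a 72 h erythrocytic culture (37 C, humidified, 5% CO2) at 2.5% hematocrit and 0.3% starting parasitemia, compounds were tested; SYBR Green I in detergent lysis buffer stained parasite DNA overnight.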

[2] = system: 7G8
Method in brief: as §1

[3] = system: AA1029
Method in brief: as §1

[4] = system: AS120
Method in brief: as §1

[5] = system: ATS189
Method in brief: as §1

[6] = system: ATS95
Method in brief: as §1

[7] = system: C2A
Method in brief: as §1

[8] = system: CP185
Method in brief: as §1

[9] = system: CP191
Method in brief: as §1

[10] = system: CP192
Method in brief: as §1

[11] = system: CP194
Method in brief: as §1

[12] = system: CP201
Method in brief: as §1

[13] = system: CP211
Method in brief: as §1

[14] = system: CP215
Method in brief: as §1

[15] = system: CP217
Method in brief: as §1

[16] = system: CP237
Method in brief: as §1

[17] = system: CP238
Method in brief: as §1

[18] = system: CP247
Method in brief: as §1

[19] = system: CP250
Method in brief: as §1

[20] = system: CP203
Method in brief: as §1
Potency is the fitted concentration of half-maximal effect.

| SMILES | Potency [1] | Potency [2] | Potency [3] | Potency [4] | Potency [5] | Potency [6] | Potency [7] | Potency [8] | Potency [9] | Potency [10] | Potency [11] | Potency [12] | Potency [13] | Potency [14] | Potency [15] | Potency [16] | Potency [17] | Potency [18] | Potency [19] | Potency [20] |
| --- | --- | --- | --- | --- | --- | --- | --- | --- | --- | --- | --- | --- | --- | --- | --- | --- | --- | --- | --- | --- |
| O=C(O)c1nn(Cc2ccc(Cl)cc2Cl)c2ccccc12 | inactive | inactive | inactive | inactive | inactive | inactive | inactive | inactive | inactive | inactive | inactive | inactive | inactive | inactive | inactive | inactive | inactive | inactive | inactive | – |
| NC(=O)CN1CCCC1=O | inactive | inactive | inactive | inactive | inactive | inactive | inactive | inactive | inactive | inactive | inactive | inactive | inactive | inactive | inactive | inactive | inactive | inactive | inactive | inactive |
| Cc1ncc2n1-c1ccc(Cl)cc1C(c1ccccc1F)=NC2 | inactive | inactive | inactive | inactive | inactive | inactive | inactive | inactive | inactive | inactive | inactive | inactive | inactive | inactive | inactive | inactive | inactive | inactive | inactive | inactive |
| COC(=O)C1=CCCN(C)C1 | inactive | inactive | inactive | inactive | inactive | inactive | inactive | inactive | inactive | inactive | inactive | inactive | inactive | inactive | inactive | inactive | inactive | inactive | inactive | inactive |
| CCC(=O)O[C@H]1CC[C@H]2[C@@H]3CCC4=CC(=O)CC[C@]4(C)[C@H]3CC[C@]12C | inactive | inactive | inactive | inactive | inactive | inactive | inactive | inactive | inactive | inactive | inactive | inactive | inactive | inactive | inactive | inactive | inactive | inactive | inactive | inactive |
| Oc1c(Br)cc(Br)cc1Br | inactive | inactive | inactive | inactive | inactive | inactive | inactive | inactive | inactive | inactive | inactive | inactive | inactive | inactive | inactive | inactive | inactive | inactive | inactive | inactive |
| COc1ccc(C(=O)N2CCCC2=O)cc1 | inactive | inactive | inactive | inactive | inactive | inactive | inactive | inactive | inactive | inactive | inactive | inactive | inactive | inactive | inactive | inactive | inactive | inactive | inactive | inactive |
| CC(C)(C)OC(=O)c1ncn2c1[C@@H]1CCCN1C(=O)c1c(Br)cccc1-2 | inactive | – | inactive | inactive | inactive | inactive | inactive | inactive | inactive | inactive | inactive | inactive | inactive | inactive | inactive | inactive | inactive | inactive | inactive | inactive |
| CCCCCCCCCCCC[N+](C)(C)CCOc1ccccc1 | 5.01 µM (active) | 3.98 µM (active) | 5.01 µM (active) | 5.01 µM (active) | 8.91 µM (active) | – | 7.08 µM (active) | 7.94 µM (active) | 4.47 µM (active) | 9.53 µM (active) | 15.1 µM (active) | 10.7 µM (active) | 8.49 µM (active) | 12 µM (active) | 6.31 µM (active) | 5.01 µM (active) | 7.94 µM (active) | 7.08 µM (active) | 7.94 µM (active) | 10.7 µM (active) |
| ClC1=C(Cl)C2(Cl)C(CBr)CC1(Cl)C2(Cl)Cl (stereo not drawn) | – | – | inactive | inactive | inactive | inactive | inactive | inactive | inactive | inactive | inactive | inactive | inactive | inactive | inactive | inactive | inactive | inactive | inactive | inactive |
| C=CCOC(Cn1ccnc1)c1ccc(Cl)cc1Cl (stereo not drawn) | 11.2 µM (active) | 2 µM (active) | 8.91 µM (active) | 5.01 µM (active) | 10 µM (active) | 8.91 µM (active) | – | – | – | – | 15.1 µM (active) | – | – | 12 µM (active) | 11.2 µM (active) | 4.47 µM (active) | – | – | 10 µM (active) | 9.53 µM (active) |
| CCN(CC)CCOC(=O)C(C)(c1ccccc1)c1ccccc1 | inactive | 5.01 µM (active) | 4.47 µM (active) | – | – | – | inactive | – | – | inactive | – | inactive | – | – | – | – | – | – | – | 7.57 µM (active) |
| OC(O)C(Cl)(Cl)Cl | inactive | – | inactive | inactive | inactive | inactive | inactive | inactive | – | inactive | inactive | inactive | inactive | inactive | inactive | inactive | inactive | inactive | inactive | inactive |
| CCC1(c2ccccc2)CCC(=O)NC1=O (stereo not drawn) | inactive | – | inactive | inactive | inactive | inactive | inactive | inactive | inactive | inactive | inactive | inactive | inactive | inactive | inactive | inactive | inactive | inactive | inactive | inactive |
| CCC1(CC)C(=O)NC(=O)NC1=O | inactive | – | inactive | inactive | inactive | inactive | inactive | inactive | inactive | inactive | inactive | inactive | inactive | inactive | inactive | inactive | inactive | inactive | inactive | inactive |
| CC[C@]1(O)CC[C@H]2[C@@H]3CCC4=CCCC[C@@H]4[C@H]3CC[C@@]21C | inactive | 7.94 µM (active) | – | – | – | – | 0.891 µM (active) | – | – | inactive | inactive | inactive | inactive | inactive | – | inactive | inactive | inactive | – | inactive |

| SMILES | Potency [1] | Potency [2] | Potency [3] | Potency [4] | Potency [5] | Potency [6] | Potency [7] | Potency [8] | Potency [9] | Potency [10] | Potency [11] | Potency [12] | Potency [13] | Potency [14] | Potency [15] | Potency [16] | Potency [17] | Potency [18] | Potency [19] | Potency [20] |
| --- | --- | --- | --- | --- | --- | --- | --- | --- | --- | --- | --- | --- | --- | --- | --- | --- | --- | --- | --- | --- |
| O=C(NC(=O)c1c(F)cccc1F)Nc1cc(Cl)c(OC(F)(F)C(F)C(F)(F)F)cc1Cl (stereo not drawn) | – | – | – | 8.91 µM (active) | – | – | – | – | – | inactive | inactive | inactive | inactive | inactive | – | – | – | – | – | inactive |
| Oc1ccc2[nH]cc(CCCCN3CC=C(c4ccccc4)CC3)c2c1 | – | 3.98 µM (active) | – | – | – | – | – | – | – | – | – | – | – | – | – | 5.62 µM (active) | – | 7.08 µM (active) | – | – |
| O=C1NCN(c2ccccc2)C12CCN(CCCOc1ccc(F)cc1)CC2 | inactive | 11.2 µM (active) | – | – | – | – | – | – | – | inactive | – | inactive | – | inactive | – | 5.01 µM (active) | – | – | – | – |
| Cc1c(Cl)c(=O)oc2cc(OP(=O)(OCCCl)OCCCl)ccc12 | – | 12.6 µM (active) | 11.2 µM (active) | 11.2 µM (active) | 11.2 µM (active) | 7.94 µM (active) | 10 µM (active) | – | 10 µM (active) | – | 9.53 µM (active) | 13.5 µM (active) | 9.53 µM (active) | 9.53 µM (active) | 8.91 µM (active) | 7.94 µM (active) | 8.91 µM (active) | – | 8.91 µM (active) | 8.49 µM (active) |
| COc1ccc(CN2CCNCC2)c(OC)c1OC | inactive | inactive | inactive | inactive | inactive | inactive | inactive | inactive | inactive | inactive | – | – | – | – | inactive | inactive | inactive | inactive | inactive | – |
| COP(=O)(OC)OC=C(Cl)Cl | inactive | – | inactive | inactive | inactive | inactive | inactive | inactive | inactive | inactive | inactive | inactive | inactive | inactive | inactive | inactive | inactive | inactive | inactive | inactive |
| CN1C[C@@H](NS(=O)(=O)N(C)C)C[C@@H]2c3cccc4c3c(cn4C)C[C@H]21 | inactive | inactive | – | inactive | inactive | inactive | inactive | inactive | inactive | – | inactive | inactive | – | inactive | inactive | – | inactive | inactive | inactive | inactive |
| C[C@]12Cc3nonc3C[C@@H]1CC[C@@H]1[C@@H]2CC[C@@]2(C)[C@H]1CC[C@]2(C)O | inactive | – | inactive | inactive | inactive | inactive | inactive | inactive | inactive | inactive | – | inactive | inactive | inactive | – | inactive | inactive | inactive | inactive | inactive |
| CNC(=O)Oc1cccc2ccccc12 | inactive | – | inactive | inactive | inactive | inactive | inactive | inactive | inactive | inactive | inactive | inactive | inactive | inactive | inactive | inactive | inactive | inactive | inactive | inactive |
| CC(C)(O)C(Cl)(Cl)Cl | 2 µM (active) | 0.316 µM (active) | 12.6 µM (active) | 4.47 µM (active) | 3.16 µM (active) | 10 µM (active) | – | – | 3.16 µM (active) | – | – | – | – | 8.49 µM (active) | – | 3.16 µM (active) | 10 µM (active) | 10 µM (active) | 12.6 µM (active) | 10.7 µM (active) |
| COCC(=O)N(c1c(C)cccc1C)C(C)C(=O)OC (stereo not drawn) | inactive | inactive | inactive | – | – | – | inactive | – | – | inactive | inactive | inactive | inactive | inactive | – | inactive | – | – | – | inactive |
| Nc1ccc(N)cc1 | 8.91 µM (active) | – | – | – | – | – | – | – | – | inactive | – | – | – | – | – | inactive | – | 8.91 µM (active) | 12.6 µM (active) | – |
| C[C@]12C=CC(=O)C=C1CC[C@@H]1[C@@H]2CC[C@@]2(C)[C@H]1CC[C@]2(C)O | inactive | inactive | inactive | inactive | inactive | inactive | inactive | inactive | inactive | – | – | – | – | – | inactive | inactive | inactive | inactive | inactive | – |
| N#Cc1nn(-c2c(Cl)cc(C(F)(F)F)cc2Cl)c(N)c1S(=O)C(F)(F)F (stereo not drawn) | 8.91 µM (active) | 3.55 µM (active) | 8.91 µM (active) | – | – | 12.6 µM (active) | 8.91 µM (active) | – | 6.31 µM (active) | – | 15.1 µM (active) | 13.5 µM (active) | – | – | 8.91 µM (active) | 5.01 µM (active) | – | – | 11.2 µM (active) | – |
| O=C(CCCN1CCC(n2c(=O)[nH]c3ccccc32)CC1)c1ccc(F)cc1 | 1 µM (active) | 0.158 µM (active) | 3.55 µM (active) | 2.24 µM (active) | 1.58 µM (active) | 3.16 µM (active) | – | – | 1 µM (active) | – | – | – | – | 4.55 µM (active) | 3.98 µM (active) | 1.41 µM (active) | 3.55 µM (active) | 3.55 µM (active) | 2.82 µM (active) | 4.55 µM (active) |
